Only some compounds are listed: those with a hit (about 0.25% of all), similar ones and a draw of the others.
USP2a inh = USP2a (human) protease inhibition | O75604 | Potency, µM (titrated, usually from 38.3 µM), without a hit: at the highest dose activity change, negative = inhibition, usual class: inhibitors | AID 463254 | 330,000 tested, 0.01% active | USP2 core, Ub-CHOP2 coupled fluorogenic reporter, 485/531;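 further: plate controls were DMSO wells for no effect and full inhibition by NEM control for full effect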
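Deubiquitinase activity read as fluorescence (485/531 nm) after Ub-CHOP2 cleavage activates the enterokinase reporter on its substrate; USP2 core 10nM, Ub-CHOP2 and substrate 25nM each, 30min compound preincubation then 60min RT; data normalized to NEM, curves fitted.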
RGS4 inh = blocks human RGS4-accelerated GTP hydrolysis | P49798 | Transcreener GDP fluorescence polarization, RGS4-accelerated GTP hydrolysis | Potency, µM (series often up to 114 µM), without a hit: top-dose activity change, negative = inhibition, actives largely listed as inhibitors | 390,000 tested, 0.039% active; further: nearly all actives have a fitted effect of over 75% in size
Target sequence (P49798 whole entry, looked up): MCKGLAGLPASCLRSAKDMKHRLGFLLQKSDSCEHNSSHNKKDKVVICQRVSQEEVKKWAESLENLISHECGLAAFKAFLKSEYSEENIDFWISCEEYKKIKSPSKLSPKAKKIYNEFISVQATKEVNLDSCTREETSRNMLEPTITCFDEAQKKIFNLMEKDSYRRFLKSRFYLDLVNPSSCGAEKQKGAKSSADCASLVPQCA
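MLSMR compounds (23 nl, pin-transferred) preincubated 10 min at room temperature with a 500nM (2x) first reagent, then RGS4 at 900nM (2x) plus Transcreener GDP mix added; fluorescence polarization (620/688 nm) read before and after 90 min at 30 °C.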
Tb PFK inh = inhibitors of T. brucei phosphofructokinase; O15648; T. brucei PFK, ADP-Glo luminescence; Potency, µM (titrated, usually from 57.5 µM), inactives show top-dose activity, negative = inhibition, usual class: inhibitors; 330,000 tested, 0.17% active; AID 485367;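 further: 0% = uninhibited 1x PFK enzyme wells and -100% = no-enzyme wells; nearly all actives have a fitted effect of over 60% in size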
Target sequence (O15648 whole entry, looked up): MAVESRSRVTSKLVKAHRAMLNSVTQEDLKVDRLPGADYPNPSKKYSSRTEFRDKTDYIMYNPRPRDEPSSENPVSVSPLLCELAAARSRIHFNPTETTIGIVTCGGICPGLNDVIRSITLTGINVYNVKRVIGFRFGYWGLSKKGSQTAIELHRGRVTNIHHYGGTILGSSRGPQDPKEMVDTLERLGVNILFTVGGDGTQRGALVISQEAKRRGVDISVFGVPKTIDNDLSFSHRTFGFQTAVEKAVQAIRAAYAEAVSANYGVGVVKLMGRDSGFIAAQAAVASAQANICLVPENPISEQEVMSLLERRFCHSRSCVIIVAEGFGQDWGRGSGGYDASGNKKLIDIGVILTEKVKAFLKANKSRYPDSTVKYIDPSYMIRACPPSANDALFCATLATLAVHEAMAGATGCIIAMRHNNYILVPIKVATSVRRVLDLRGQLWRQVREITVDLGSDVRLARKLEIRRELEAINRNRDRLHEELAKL
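PFK 1.25 nM, F6P 0.5 mM, ATP 0.1 mM, 0.1 M TEA pH 8.0, 5 mM MgCl2, 0.01% Tween20, 0.1% BSA; 45 min RT. ADP-Glo readout. qHTS titration up to 57 uM; curves fitted, compounds curve-classed.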
Tb PGK inh = blocks T. brucei phosphoglycerate kinase. P07378. PGK/GAPDH coupled, Kinase-Glo luminescence, 60 min. Potency, µM (top dose mostly 57.5 µM), for the others: top-dose activity change, negative = inhibition, actives largely listed as inhibitors. 380,000 tested, 0.043% active. AID 602233; further: nearly all actives have a fitted effect of over 60% in size
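Recombinant glycosomal PGK reaction used 1,3-bisphosphoglycerate generated in-well by GAPDH (100nM final) in 100mM TEA pH 7.6, 5mM MgCl2, 0.01% Tween-20. After 60 minutes at room temperature, ATP was read by Kinase-Glo Plus luminescence end-point.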
Chronic BCR inh = inhibitors of chronic active B-cell receptor signaling; ABC-DLBCL IkBa-CBG/CBR reporter, luminescence ratio, 4 h; Potency, µM (highest dose often 46.1 µM), inactives show top-dose activity change, negative = inhibition, usual class: inhibitors; AID 493014; 340,000 tested, 0.05% active; active means well fitted inhibition curve with a large enough effect in the signal ratio, with a control signal flat, not every such curve was filed as active; inconclusive means small, poorly fitted or top-dose-only effect, or effect the other way, or a change in a side signal; the % refers to the signal ratio;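 further: plate controls were basal doxycycline-induced cells for no effect and cells given 10 µM MG132 for full effect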
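TMD8 ABC-DLBCL cells carrying doxycycline-inducible green luciferase fused to IkappaBalpha plus unfused red luciferase were exposed to compounds (up to 46 uM) for 4 hrs at 37C. Activity came from the overlap-corrected green/red luminescence ratio.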
* hit, by the source's call; i = inactive; ? = inconclusive; · = no result shown; [ ] = dose if it differs, or a comment. Unless noted, the call rests on the fitted dose curve; in most records, active means well fitted curve in the direction sought with a large enough effect; inconclusive means small, poorly fitted or top-dose-only effect, or another doubt; inactive means no such curve, though single readings can be large; an effect the other way counts as inactive or inconclusive. Unless noted, on the % scale 0 is the no-effect control and ±100 the full control effect; potency means the concentration at half of the fitted maximal effect.

SMILES	USP2a inh	RGS4 inh	Tb PFK inh	Tb PGK inh	Chronic BCR inh
COc1ccc(Nc2cc3n(c(=O)n2)CCc2cc(OC)c(OC)cc2-3)c(C)c1	-8%	12%	1%	-3%	18µM*
O=C(O)C1OC(Oc2c(-c3ccc(O)c(O)c3)oc3cc(O)cc(O)c3c2=O)C(O)C(O)C1O (stereo not drawn)	-3%	21%	?	25µM*	0%
N#Cc1c(NC(=O)CSc2ncn[nH]2)sc2c1CCCC2	-1%	-1%	7%	-4%	23µM*
O=[N+]([O-])c1cc(/C=N\Nc2nccs2)ccc1O	?	·	9.5µM*	·	17%
CCS(=O)(=O)N1CC(=O)N(c2cccc(C)c2C)C(C)(C(=O)NC2CCCCC2)C1 (stereo not drawn)	·	-12%	·	i	·
O=C(NNc1ccccc1[N+](=O)[O-])Nc1ccccc1	3%	-20%	-16%	-17%	-11%
COc1ccc2c(c1)sc1ncc(C(=O)NCc3cccc(Cl)c3)c(=O)n12	·	-12%	·	1%	·
Cc1ccc(SCC(Cc2ccccc2)N2CCN(C)CCC2=O)cc1 (stereo not drawn)	·	17%	·	·	·
CC(C)CC(CSc1ccc(Br)cc1)N1CCN(C)CCC1=O (stereo not drawn)	·	2%	·	·	·
Cc1ccc(-c2onc(C)c2C)cc1S(=O)(=O)Nc1cccc(Cl)c1C	·	-15%	·	-5%	·
Cc1cc(C)c2c(=O)n(CC(=O)NCCCN3CCN(c4ccccc4F)CC3)sc2n1	0%	-147%	12µM*	-7%	9%
COC(=O)C1=C[C@@H](C(=O)OC)C2C3=C(C(=O)[C@]2(C)NC(=O)c2ccccc2)[C@H](C)n2c(=O)n(-c4ccccc4)c(=O)n2[C@@H]3C1 (stereo partly drawn)	·	37%	·	·	·
COc1ccc(Nc2nc(-c3c(C)nc4ncccn34)cs2)cc1	-1%	?	5%	-7%	3.5µM*
Cn1c(=S)c2[nH]c(SCCN3CCCC3)nc2n(C)c1=O	1%	-40%	-30%	i	11µM*
CCc1ccc2nc3n[nH]c(N)c3cc2c1	2%	13%	7%	-6%	13µM*
CCc1sc(-c2cc3cccc(OC)c3oc2=O)nc1-c1cc(C)ccc1C	·	15%	·	·	·
Cc1cc(C)cc(Nc2cc(C(=O)NCc3ccccc3)c3ccccc3n2)c1	·	13%	·	-3%	·
Cc1cc(-c2ccc(S(=O)(=O)N3CCN(c4ccc(Cl)cc4)CC3)s2)on1	·	-13%	·	-8%	·
O=c1c2ccccc2sn1-c1ccccc1F	·	·	·	4%	·
CC1OC(Oc2c(-c3cc(O)c(O)c(O)c3)oc3cc(O)cc(O)c3c2=O)C(O)C(O)C1O (stereo not drawn)	-1%	-31%	-13%	?	?
COc1cc(Nc2c3c(nc4ccccc24)CCC3)cc(OC)c1OC	-3%	-12%	0%	-15%	20µM*
Cc1cc(=O)oc2c(C)c(OCC(=O)N3CCN(c4cccc(Cl)c4)CC3)ccc12	1%	-9%	21µM*	i	14%
O=C1O/C(=C/Br)CCC1c1cccc2ccccc12 (stereo not drawn)	·	9.5µM*	·	·	·
CCOC(=O)c1cnc(Nc2nc3ccccc3o2)nc1CSC(=S)N(CC)CC	3%	11%	0%	0%	0.58µM*
Cc1ccc2sc(C)[n+](CCCS(=O)(=O)[O-])c2c1	0%	-51%	27%	-5%	9%
SMILES	USP2a inh	RGS4 inh	Tb PFK inh	Tb PGK inh	Chronic BCR inh
NS(=O)(=O)c1ccc(N/N=C/c2ccc(O)cc2O)c([N+](=O)[O-])c1	0%	9%[11.4 µM]	-1%	-4%	2%
O=C(NC(=S)N1CCOCC1)c1ccc([N+](=O)[O-])cc1	-2%	13%	-6%	-8%	23µM*
COc1ccc(OC)c(Nc2c3c(nc4ccccc24)CCC3)c1	-2%	-3%	-17%	-4%	16µM*
Cc1ccc(C)c(Cn2c(-c3cccs3)nc3ccccc32)c1	·	3%	·	i	·
CCCOc1ccc(C(=O)Nc2ccc(NC(=O)c3ccccc3)c(Br)c2)cc1	·	?	·	11%	·
Cc1cc(/C=C2\C(=O)NC(=O)N(c3ccccc3F)C2=O)c(C)n1-c1cc(C(=O)O)cc(C(=O)O)c1	-1%	23%	-24%	11µM*	0%
COc1ccc(CNC(=O)Cc2ccc(NC(=O)C3=C(C)OCCS3)cc2)cc1	2%	-12%	-26%	-6%	20µM*
O=C1c2ccccc2CC[C@H]1CNCCc1ccc(O)cc1	·	4.2µM*	·	·	·
Cc1ccc(SCC(=O)Nc2ccc(S(=O)(=O)Nc3nccs3)cc2)cc1	6%	-27%	?	10%	-3%
Cc1cc(=O)oc2c(C)c(OCC(=O)N3CCN(c4ccccc4)CC3)ccc12	-2%	-26%	-2%	-7%	-9%
COC(=O)[C@H](C)[C@H](CC(C)C)NC(=O)[C@H](C)[C@H](CC(C)C)NC(=O)c1ccccn1	·	-24%	·	·	·
O=C(O)c1cc(O)c2c(c1)[C@@H]([C@H]1c3cc(C(=O)O)cc(O)c3C(=O)c3c(O[C@@H]4O[C@H](CO)[C@@H](O)[C@H](O)[C@H]4O)cccc31)c1cccc(OC3O[C@H](CO)[C@@H](O)[C@H](O)[C@H]3O)c1C2=O (stereo partly drawn)	3.2µM*	?	?	?	0%
N#Cc1cc(Oc2cccc3cccnc23)c(-n2nnc3ccccc32)cc1C#N	-4%	-106%	-8%	-1%	7.9µM*
C/C=C/C(=O)[C@@H](C)[C@@H](/C=C/C[Si](C)(C)C)c1ccccc1	·	0%	·	·	·
COCCn1cnnc1SCC(=O)Nc1cc(OC)c([N+](=O)[O-])cc1C	-2%	-3%	2%	-4%	-1%
Cc1ccc(S(=O)(=O)NCCNc2ccc([N+](=O)[O-])cc2)cc1	1%	13%	-17%	-1%	2%
Cc1ccc(S(=O)(=O)Nc2c(Cl)c(Cl)c(O)c3ccccc23)cc1	0%	·	15µM*	·	?
O=C1CC(=O)N(Cc2ccco2)C(=O)N1	1%	-50%	24µM*	5µM*	3%
CC1=C(C(=O)Nc2cc(C)cc(C)c2)C2(CCCCC2)OC1=O	·	5%	·	·	·
Fc1ccc(NCc2ccccc2-c2nnc(-c3ccccc3Cl)o2)cc1Cl	·	20%	·	5%	·
CCCN1CCC(=O)N(C(CSc2ccc(OC)cc2)c2ccccc2)CC1 (stereo not drawn)	·	-11%	·	·	·
COc1ccc(CNC(=O)CCc2nc3cccnc3n2Cc2ccccc2)cc1	·	5%	·	17%	·

Source: PubChem
